Screening data: PubChem, The Scripps Research Institute Molecular Screening Center
Sampled rows, rich in hits. Any-hit rate of the full collection: about 1.1%.
HTR5A inv ag: HTR5A inverse agonists in luminescence cell assay, primary screen, counter-screen for OPRM1-OPRD1 heterodimer inverse agonist project, full-deck HTS; 5-hydroxytryptamine receptor 5A (Homo sapiens), P47898; inhibition, % at 9.3 µM; 0.083% of 340,000 active; HTR5A cell line, inverse agonism; in the data active = inhibition mostly above about 23%, no sharp cut-off; inactive = mostly below about 18%
OPRM1-OPRD1 inv: inverse agonists of MOR-DOR heterodimerization, primary screen, cell-based, luminescence. 0.21% of 340,000 active. cell-based MOR-DOR heterodimer luminescence, inverse agonism. Mu-type opioid receptor (Homo sapiens) + Delta-type opioid receptor (Homo sapiens), …. inhibition, % at 9.3 µM. AID 504357, 2011; in the data active = inhibition above about 22%, passing the limit was not always enough
Target sequence (P35372 whole entry, looked up): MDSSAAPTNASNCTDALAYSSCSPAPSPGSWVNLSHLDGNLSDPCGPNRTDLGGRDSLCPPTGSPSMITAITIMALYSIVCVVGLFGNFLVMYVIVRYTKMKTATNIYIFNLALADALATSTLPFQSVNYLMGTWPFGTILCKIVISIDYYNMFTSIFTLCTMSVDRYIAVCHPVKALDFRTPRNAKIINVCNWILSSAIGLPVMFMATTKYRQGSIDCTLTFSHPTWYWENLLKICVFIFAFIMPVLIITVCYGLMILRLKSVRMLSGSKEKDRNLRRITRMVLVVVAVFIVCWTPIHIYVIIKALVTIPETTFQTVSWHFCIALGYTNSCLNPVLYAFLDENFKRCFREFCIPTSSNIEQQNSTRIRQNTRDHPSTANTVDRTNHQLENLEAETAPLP
Target sequence (P41143 whole entry, looked up): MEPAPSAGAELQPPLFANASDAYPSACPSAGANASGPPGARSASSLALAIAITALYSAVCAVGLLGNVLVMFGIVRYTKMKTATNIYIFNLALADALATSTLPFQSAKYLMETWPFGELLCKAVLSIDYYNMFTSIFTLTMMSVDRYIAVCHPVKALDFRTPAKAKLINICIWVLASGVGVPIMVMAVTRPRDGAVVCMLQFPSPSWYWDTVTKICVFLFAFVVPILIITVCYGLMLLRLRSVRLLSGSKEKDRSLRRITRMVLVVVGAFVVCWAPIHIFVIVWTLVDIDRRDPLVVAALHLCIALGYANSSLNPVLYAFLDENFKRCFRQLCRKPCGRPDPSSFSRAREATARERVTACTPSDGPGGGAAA
OPRM1-OPRD1 ag: agonists of OPRM1-OPRD1 heterodimerization, primary screen, cell-based, luminescence. Mu-type opioid receptor (Homo sapiens) + Delta-type opioid receptor (Homo sapiens), …. cells. activation, % at 9.3 µM. 0.3% of 340,000 active
HTR5A ag: HTR5A agonists in luminescence cell assay, primary screen, counter-screen for OPRM1-OPRD1 heterodimer agonist project, full-deck HTS | 5-hydroxytryptamine receptor 5A (Homo sapiens), P47898 | cell-based | activation, % at 9.3 µM | 0.61% of 340,000 active | AID 504692, 2011; in the data active = activation mostly above about 9.5%, no sharp cut-off; inactive = mostly below about 7.6%
OPRM1-D1 ag cf: agonists of MOR-DOR heterodimerization, confirmation, cell-based, luminescence | cells, luminescence complementation | shares compounds with OPRM1-OPRD1 ag | activation, % at 9.3 µM | 45% of 830 active
HTR5A ag ctr2: HTR5A agonists in cells, counter-screen for OPRM1-OPRD1 heterodimer agonist project, cell-based, luminescence. shares compounds with OPRM1-OPRD1 ag. HTR5A agonist counterscreen. activation, % at 9.3 µM. 8% of 830 active. AID 504905, 2011; in the data active = activation above about 17%
Each line names hits and unclear results; the compound was inactive in the other large screens (follow-up assays come after a bar, where shown). Cut-off read from the data, not from the text of the source, unless noted: active = activation above about 18%; inactive = the rest.

Cc1ccc(OCC(=O)N/N=C/c2cccc3cccnc23)cc1	none
O=C(Nc1cc(Sc2ccccn2)cc([N+](=O)[O-])c1)c1cccc(Cl)c1	none
O=C(Cc1ccc(F)cc1)Nc1nccs1	none
CCOC(=O)N1CCC(NC(=O)CCS(=O)(=O)c2ccc3c(c2)CCN3C(C)=O)CC1	none
CCCn1c(N)c(C(=O)CN(C)CC(=O)Nc2c(C)cc(C)cc2C)c(=O)[nH]c1=O	none
CCN1C(c2ccccc2)=C(c2ccccc2)S/C1=C/C=C1\SC(=S)N(C)C1=O	OPRM1-OPRD1 ag 47.7 | OPRM1-D1 ag cf 441.1 | HTR5A ag ctr2 29.2
C[C@@]12CCC=C[C@H]1[C@H](c1ccc(C(F)(F)F)cc1)N(Cc1ccccc1)C2=O	HTR5A ag 13.3
Cc1ccc(S(=O)(=O)N2CCCCC2C(=O)Nc2ccc(N(C)C)cc2)cc1 (configuration not stated)	none
CCOc1ncccc1C(=O)Nc1ccc(S(=O)(=O)N2CC(C)CC(C)C2)cc1 (configuration not stated)	none
COCCCn1c(N)c(-c2nc3ccccc3n2C)c2nc3ccccc3nc21	OPRM1-OPRD1 ag 117 | OPRM1-D1 ag cf 142 | HTR5A ag ctr2 inactive
CCN1CCN(C(=O)/C=C/c2ccc(C(C)C)cc2)CC1	none
Cc1ccc(-c2cc(C(=O)Nc3cc(C)ccc3C)[nH]n2)c(O)c1	none
CC(C)(C)C(=O)N1CCC(O)(CS(=O)(=O)Cc2ccccc2)CC1	none
CCN1C(c2ccccc2)=C(c2ccccc2)S/C1=C\C=C1/SC(=S)N(C)C1=O	OPRM1-OPRD1 ag 137.1 | OPRM1-D1 ag cf inactive | HTR5A ag ctr2 inactive
Cc1c(C(=O)N(C)C)sc2nc(-c3ccccn3)[nH]c(=O)c12	none
Cc1nn(-c2ccccc2)c(C)c1NC(=O)COc1ccc2ccccc2c1	HTR5A ag 10.3
Cc1ccc(NC(=O)CSc2nc(N)c3cc4c(nc3n2)CCCC4)cc1	OPRM1-OPRD1 ag 29 | OPRM1-D1 ag cf 28 | HTR5A ag ctr2 inactive
Cc1csc(C(=O)O)c1NC(=O)c1c(Cl)cccc1Cl	none
COc1ccc(OC)c(NC(=O)c2cc(-c3cc(Cl)ccc3O)n[nH]2)c1	OPRM1-OPRD1 ag 19 | OPRM1-D1 ag cf inactive | HTR5A ag ctr2 inactive
CC(=O)Nc1ccc(S(=O)(=O)Nc2c(NC3CCCCC3)c3ccccc3oc2=O)cc1	none
O=C1OC(N2CCN(C(=O)c3ccco3)CC2)c2ccccc21 (configuration not stated)	HTR5A ag 9.9
CSCCCNC(=O)c1ccc(OC2CCN(CCc3ccccc3)CC2)cc1	OPRM1-OPRD1 ag 22 | OPRM1-D1 ag cf 32 | HTR5A ag ctr2 inactive
O=C1C[C@@H]2c3c(cccc3CN1Cc1ccccc1Br)C[C@@H](O)[C@H]2O	none
Cc1cc(C)n(CCOc2ccc(Br)cc2)n1	none
Cc1ccccc1NC(=O)C(=O)c1cn(C)c2ccccc12	OPRM1-OPRD1 ag 23.9 | OPRM1-D1 ag cf inactive | HTR5A ag ctr2 inactive
O=C(NCCc1cccc(Cl)c1)c1ccc(OC2CCN(Cc3ccccn3)CC2)cc1	OPRM1-OPRD1 ag 65 | OPRM1-D1 ag cf inactive | HTR5A ag ctr2 inactive
CCNC(=O)N1CCC(n2nccc2NC(=O)CCCc2ccccc2)CC1	none
CCN(Cc1ccccc1)C(=O)CC(=O)N(CC)Cc1ccccc1	none
CN(C)C(CNC(=O)c1ccc(C(F)(F)F)cc1)c1ccco1 (configuration not stated)	OPRM1-OPRD1 ag 51 | OPRM1-D1 ag cf 52 | HTR5A ag ctr2 inactive
O=C1C=CC(=O)N1	none
Cc1cccn2cc(CCNC(=O)c3cccs3)nc12	none
Cc1nc(NCC(c2ccccc2)N(C)C)c2c(C)c(C)sc2n1 (configuration not stated)	OPRM1-OPRD1 ag 37.4 | OPRM1-D1 ag cf 47.8 | HTR5A ag ctr2 inactive
